# The campaign covered roughly 5,500 compounds. About 2,000 (36%) were called active. Not shown: some 18% with an inconclusive outcome. Some of the results follow. A number with no mark means an inactive call. Cut-off read from the data, not from the text of the source: active = normalized growth mostly below about 0.91 (no sharp cut-off); inconclusive = no clear call, values can overlap the other calls; inactive = mostly above about 0.92.
# Experiment: chemical genetic growth profiling, strain panel (AID 1159580);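 note: tested at 20 µM; growth read once vehicle control cultures reached saturation at 30 °C; 1 = growth at the plate median or of vehicle wells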
# Conditions: S. cerevisiae deletion strains, growth OD
# [1] = locus YAL013W, strain DEP1, stronger effect = lower value
# [2] = locus YBR229C, strain ROT2, stronger effect = lower value
# [3] = locus YDL101C, strain DUN1, stronger effect = lower value
# [4] = locus YDR150W, strain NUM1, stronger effect = lower value
# [5] = locus YEL061C, strain CIN8, stronger effect = lower value
# [6] = locus YGR078C, strain PAC10, stronger effect = lower value
# [7] = locus YHR030C, strain SLT2, stronger effect = lower value
# [8] = locus YHR087W, strain rtc3, stronger effect = lower value
# [9] = locus YJL187C, strain SWE1, stronger effect = lower value
# [10] = locus YJR043C, strain POL32, stronger effect = lower value
# [11] = locus YJR075W, strain HOC1, stronger effect = lower value
# [12] = locus YKL190W, strain CNB1, stronger effect = lower value
# [13] = locus YLR039C, strain RIC1, stronger effect = lower value
# [14] = locus YLR058C, strain SHM2 (second series), stronger effect = lower value
# [15] = locus YLR085C, strain ARP6, stronger effect = lower value
# [16] = locus YLR262C, strain YPT6, stronger effect = lower value
# [17] = locus YML094W, strain GIM5, stronger effect = lower value
# [18] = locus YMR219W, strain ESC1, stronger effect = lower value
# [19] = locus YMR263W, strain SAP30, stronger effect = lower value
# [20] = locus YMR307W, strain GAS1, stronger effect = lower value
# [21] = locus YNL153C, strain GIM3, stronger effect = lower value
# [22] = locus YNL298W, strain CLA4 (second series), stronger effect = lower value
# [23] = locus YNL322C, strain KRE1, stronger effect = lower value
# [24] = locus YNR030W, strain Alg12, stronger effect = lower value
# [25] = locus YOL006C, strain TOP1, stronger effect = lower value
# [26] = locus YPL055C, strain LGE1, stronger effect = lower value
# [27] = locus YPL241C, strain CIN2, stronger effect = lower value
# [28] = locus YPR135W, strain CTF4, stronger effect = lower value
# [29] = locus YCL061C, strain MRC1, stronger effect = lower value
# [30] = locus YDL134C, strain PPH21, stronger effect = lower value
smiles,measurement,setting,value
Cc1ccc(Cl)cc1NC(=S)N(CCC#N)/N=C\c1ccc2c(c1)OCO2,normalized growth,[1],0.997
same,normalized growth,[2],1
same,normalized growth,[3],1
same,normalized growth,[4],1.02
same,normalized growth,[5],1
same,normalized growth,[6],0.991
same,normalized growth,[7],0.953
same,normalized growth,[8],0.995
same,normalized growth,[9],0.995
same,normalized growth,[10],1
same,normalized growth,[11],1.02
same,normalized growth,[12],0.98
same,normalized growth,[13],0.936
same,normalized growth,[14],1.01
same,normalized growth,[15],0.925
same,normalized growth,[16],0.973
same,normalized growth,[17],0.975
same,normalized growth,[18],1
same,normalized growth,[19],1.03
same,normalized growth,[20],0.853
same,normalized growth,[21],1.02
same,normalized growth,[22],0.981
same,normalized growth,[23],0.989
same,normalized growth,[24],0.974
same,normalized growth,[25],0.998
same,normalized growth,[26],1.04
same,normalized growth,[27],0.985
same,normalized growth,[28],1.1
CCOC(=O)/C(C#N)=C/Nc1ccc2c(c1)OCO2,normalized growth,[1],0.992
same,normalized growth,[2],0.985
same,normalized growth,[29],1.01
same,normalized growth,[3],1.07
same,normalized growth,[30],0.963
same,normalized growth,[4],1
same,normalized growth,[5],0.989
same,normalized growth,[6],0.98
same,normalized growth,[7],0.4 (active)
same,normalized growth,[8],0.986
same,normalized growth,[9],0.982
same,normalized growth,[10],0.989
same,normalized growth,[11],0.889 (active)
same,normalized growth,[13],0.795
same,normalized growth,[14],0.971
same,normalized growth,[15],0.772 (active)
same,normalized growth,[16],0.816 (active)
same,normalized growth,[17],1.03
same,normalized growth,[18],0.981
same,normalized growth,[19],0.96
same,normalized growth,[20],0.884
same,normalized growth,[21],1.02
same,normalized growth,[22],0.905
same,normalized growth,[23],0.97
same,normalized growth,[24],0.946
same,normalized growth,[25],0.804
same,normalized growth,[26],0.976
same,normalized growth,[27],0.966
same,normalized growth,[28],0.786
Cc1ccc(S(=O)(=O)N2CCC(N)=N2)cc1,normalized growth,[1],1.03
same,normalized growth,[2],0.954
same,normalized growth,[29],1.03
same,normalized growth,[3],1.05
same,normalized growth,[30],0.984
same,normalized growth,[4],1.02
same,normalized growth,[5],0.997
same,normalized growth,[6],1.02
same,normalized growth,[7],1.1
same,normalized growth,[8],1.01
same,normalized growth,[9],0.999
same,normalized growth,[10],1.05
same,normalized growth,[11],1.02
same,normalized growth,[12],1
same,normalized growth,[13],1
same,normalized growth,[14],0.992
same,normalized growth,[15],1.02
same,normalized growth,[16],0.99
same,normalized growth,[17],1
same,normalized growth,[18],0.995
same,normalized growth,[19],1.02
same,normalized growth,[20],0.997
same,normalized growth,"locus YNL128W, strain TEP1, stronger effect = lower value",1.01
same,normalized growth,[21],1.02
same,normalized growth,[22],1.04
same,normalized growth,[23],1
same,normalized growth,[24],0.992
same,normalized growth,[26],1
same,normalized growth,[27],1
same,normalized growth,[28],1.08
CC(C)(C)NCC(O)COc1cccc2c1CCCC2=O (configuration not stated),normalized growth,"locus YAL021C, strain ccr4, stronger effect = lower value",0.97
same,normalized growth,"locus YAL026C, strain drs2, stronger effect = lower value",0.976
same,normalized growth,"locus YAL030W, strain snc1, stronger effect = lower value",0.985
same,normalized growth,"locus YBL061C, strain skt5, stronger effect = lower value",0.981
same,normalized growth,"locus YBR009C, strain hhf1, stronger effect = lower value",1
same,normalized growth,"locus YBR023C, strain chs3, stronger effect = lower value",0.983
same,normalized growth,"locus YBR171W, strain sec66, stronger effect = lower value",0.934
same,normalized growth,"locus YBR231C, strain swc5, stronger effect = lower value",0.98
same,normalized growth,"locus YBR279W, strain paf1, stronger effect = lower value",0.979
same,normalized growth,"locus YCL011C, strain gbp2, stronger effect = lower value",0.992
same,normalized growth,"locus YCL016C, strain dcc1, stronger effect = lower value",1.02
same,normalized growth,[29],0.957
same,normalized growth,"locus YCL069W, strain vba3, stronger effect = lower value",0.952
same,normalized growth,"locus YCR088W, strain abp1, stronger effect = lower value",0.981
same,normalized growth,"locus YDL005C, strain med2, stronger effect = lower value",0.987
same,normalized growth,"locus YDL040C, strain nat1, stronger effect = lower value",0.978
same,normalized growth,"locus YDR001C, strain nth1, stronger effect = lower value",0.976
same,normalized growth,"locus YDR069C, strain doa4, stronger effect = lower value",0.987
same,normalized growth,"locus YDR137W, strain rgp1, stronger effect = lower value",0.983
same,normalized growth,"locus YDR159W, strain sac3, stronger effect = lower value",0.967
same,normalized growth,"locus YDR195W, strain ref2",0.966
same,normalized growth,"locus YDR297W, strain sur2, stronger effect = lower value",0.981
same,normalized growth,"locus YDR334W, strain swr1, stronger effect = lower value",0.937
same,normalized growth,"locus YDR335W, strain msn5, stronger effect = lower value",0.989
same,normalized growth,"locus YDR392W, strain spt3, stronger effect = lower value",0.992
same,normalized growth,"locus YEL003W, strain gim4, stronger effect = lower value",0.994
same,normalized growth,"locus YEL037C, strain rad23, stronger effect = lower value",0.973
same,normalized growth,"locus YEL061C, strain CIN8 (second series), stronger effect = lower value",0.961
same,normalized growth,"locus YER015W, strain faa2, stronger effect = lower value",0.981
same,normalized growth,"locus YER016W, strain bim1, stronger effect = lower value",1.01
same,normalized growth,"locus YER111C, strain swi4, stronger effect = lower value",0.982
same,normalized growth,"locus YER155C, strain BEM2 (second series), stronger effect = lower value",0.986
same,normalized growth,"locus YFR010W, strain ubp6, stronger effect = lower value",0.95
same,normalized growth,"locus YGL167C, strain pmr1, stronger effect = lower value",0.984
same,normalized growth,"locus YGL173C, strain kem1, stronger effect = lower value",0.977
same,normalized growth,"locus YGL227W, strain vid30, stronger effect = lower value",0.964
same,normalized growth,"locus YGL240W, strain doc1, stronger effect = lower value",0.984
same,normalized growth,"locus YGL253W, strain hxk2, stronger effect = lower value",0.99
same,normalized growth,"locus YHR013C, strain ard1, stronger effect = lower value",0.988
same,normalized growth,"locus YHR027C, strain rpn1, stronger effect = lower value",0.996
same,normalized growth,[7],0.954
same,normalized growth,"locus YHR079C, strain IRE1, stronger effect = lower value",0.954
same,normalized growth,"locus YHR142W, strain chs7, stronger effect = lower value",0.986
same,normalized growth,"locus YJL092W, strain hpr5, stronger effect = lower value",0.99
same,normalized growth,"locus YJL095W, strain BCK1 (second series), stronger effect = lower value",0.988
same,normalized growth,"locus YJL095W, strain BCK1, stronger effect = lower value",0.98
same,normalized growth,"locus YJL115W, strain asf1, stronger effect = lower value",0.959
same,normalized growth,"locus YJL129C, strain trk1, stronger effect = lower value",0.97
same,normalized growth,"locus YJL154C, strain vps35, stronger effect = lower value",0.981
same,normalized growth,"locus YJL164C, strain tpk1, stronger effect = lower value",1
same,normalized growth,"locus YJL166W, strain qcr8, stronger effect = lower value",0.976
same,normalized growth,[9],0.989
same,normalized growth,"locus YJR066W, strain TOR1, stronger effect = lower value",0.943
same,normalized growth,"locus YKL160W, strain elf1, stronger effect = lower value",1.01
same,normalized growth,"locus YKR026C, strain gcn3, stronger effect = lower value",0.983
same,normalized growth,"locus YKR091W, strain srl3, stronger effect = lower value",0.986
same,normalized growth,"locus YLL001W, strain dnm1, stronger effect = lower value",0.985
same,normalized growth,"locus YLL026W, stronger effect = lower value",0.993
same,normalized growth,"locus YLL041C, strain sdh2, stronger effect = lower value",1.01
same,normalized growth,"locus YLR027C, strain aat2, stronger effect = lower value",1.01
same,normalized growth,"locus YLR113W, strain HOG1, stronger effect = lower value",1.01
same,normalized growth,"locus YLR221C, strain rsa3, stronger effect = lower value",0.999
same,normalized growth,"locus YLR258W, strain gsy2, stronger effect = lower value",0.969
same,normalized growth,"locus YLR262C, strain YPT6 (second series), stronger effect = lower value",0.971
same,normalized growth,"locus YLR320W, strain mms22, stronger effect = lower value",0.965
same,normalized growth,"locus YLR342W, strain FKS1, stronger effect = lower value",0.992
same,normalized growth,"locus YLR357W, strain rsc2, stronger effect = lower value",0.991
same,normalized growth,"locus YLR370C, strain arc18, stronger effect = lower value",0.984
same,normalized growth,"locus YLR384C, strain iki3, stronger effect = lower value",0.973
same,normalized growth,"locus YML120C, strain ndi1, stronger effect = lower value",1.01
same,normalized growth,"locus YMR058W, strain fet3, stronger effect = lower value",0.982
same,normalized growth,"locus YMR125W, strain sto1, stronger effect = lower value",0.958
same,normalized growth,"locus YMR129W, stronger effect = lower value",0.992
same,normalized growth,"locus YMR205C, strain PFK2, stronger effect = lower value",0.989
same,normalized growth,"locus YMR231W, strain pep5, stronger effect = lower value",0.983
same,normalized growth,"locus YNL071W, strain lat1, stronger effect = lower value",0.958
same,normalized growth,"locus YNL183C, strain NPR1, stronger effect = lower value",0.952
same,normalized growth,"locus YNL209W, strain ssb2, stronger effect = lower value",0.984
same,normalized growth,"locus YNL248C, strain rpa49, stronger effect = lower value",0.98
same,normalized growth,"locus YNL322C, strain KRE1 (second series), stronger effect = lower value",1.01
same,normalized growth,"locus YNR049C, strain mso1, stronger effect = lower value",0.993
same,normalized growth,"locus YOR001W, strain rrp6, stronger effect = lower value",0.944
same,normalized growth,"locus YOR070C, strain gyp1, stronger effect = lower value",0.992
same,normalized growth,"locus YOR080W, strain dia2, stronger effect = lower value",1
same,normalized growth,"locus YOR083W, strain WHI5, stronger effect = lower value",1.02
same,normalized growth,"locus YOR106W, strain vam3, stronger effect = lower value",0.977
same,normalized growth,"locus YOR231W, strain MKK1, stronger effect = lower value",0.977
same,normalized growth,"locus YOR265W, strain rbl2, stronger effect = lower value",0.979
same,normalized growth,"locus YOR270C, strain vph1, stronger effect = lower value",0.95
same,normalized growth,"locus YOR290C, strain snf2, stronger effect = lower value",1.03
same,normalized growth,"locus YPL051W, strain arl3, stronger effect = lower value",1.01
same,normalized growth,"locus YPL078C, strain atp4, stronger effect = lower value",1
same,normalized growth,"locus YPL106C, strain sse1, stronger effect = lower value",0.975
same,normalized growth,"locus YPL240C, strain hsp82, stronger effect = lower value",0.996
same,normalized growth,"locus YPL256C, strain CLN2, stronger effect = lower value",0.969

# Source: PubChem BioAssay AID1159580 (chemical genetic matrix, 2015)
